From PubChem BioAssay (Tox21)
Inconclusive results are not listed. Activity calls are given as the source filed them. Unless noted, calls come from the whole dose curve; as a rule, active = well fitted curve in the direction sought with a large enough effect in the repeat runs; inconclusive = weak or mixed curves; inactive = no such curve, though single readings can be large; an effect the other way counts as inactive or inconclusive.

Columns and labels:
[1] = qHTS RealTime-Glo MT Cell Viability Assay in HEK293 cells - 24 hour (AID 1224886); note: nearly all actives have a fitted effect of over 50% in size; note: potency is the fitted concentration of half-maximal effect; for activity change, negative = cytotoxicity: top concentration of the series differs between compounds
Procedure, shortened: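 Nonlytic real-time viability readout: viable cells convert prosubstrate to NanoLuc substrate, giving luminescence proportional to live cell number. HEK293, 600 cells/well, compound added after 5 h, continuous culture at 37 C.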

[2] = qHTS RealTime-Glo MT Cell Viability Assay in HEK293 cells - 8 hour (AID 1224887); note: nearly all actives have a fitted effect of over 50% in size; note: potency is the fitted concentration of half-maximal effect; for activity change, negative = cytotoxicity: top concentration of the series differs between compounds
Procedure, shortened: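 Kinetic, non-lysing viability readout. Seed HEK293 (600/well) with reagent, incubate 5 h at 37 C/5% CO2, pin 23 nL compound in DMSO, incubate at 37 C, read luminescence at 0, 8, 16, 24, 32, 40 h.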

[3] = A CellTox Green Cytotoxicity Assay to monitor cytotoxicity in HEK293 cells - 16 hour (AID 1224888); note: nearly all actives have a fitted effect of over 35% in size
Procedure, shortened: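 Real-time, in one plate: 600 HEK293 cells/well with dead-cell DNA dye, pinned compound after 5 h, 37 C incubation over 40 h; viable cells give no appreciable fluorescence.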

[4] = qHTS RealTime-Glo MT Cell Viability Assay in HepG2 cells - 0 hour (AID 1224889); note: nearly all actives have a fitted effect of over 50% in size
Procedure, shortened: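 Luminescence read-out: viable HepG2 cells reduce a prosubstrate to a NanoLuc substrate, giving a signal proportional to live cell number. Reads taken at 0, 8, 16, 24, 32 and 40 h of compound exposure at 37 C.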

[5] = A CellTox Green Cytotoxicity Assay to monitor cytotoxicity in HepG2 cells - 8 hour (AID 1224890); note: nearly all actives have a fitted effect of over 45% in size
Procedure, shortened: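 Cytotoxicity was tracked as dead-cell DNA fluorescence in HepG2 cells treated with test compounds at 37 C; each time-point value comes from one kinetic series spanning 0, 8, 16, 24, 32 and 40 h.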

[6] = qHTS assay to identify small molecule antagonists of the estrogen receptor alpha (ER-alpha) signaling pathway using the BG1 cell line in the presence of 0.1 nM 17-beta-estradiol - cell viability counter screen (AID 1259241); note: nearly all actives have a fitted effect of over 40% in size
Procedure, shortened: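 VM7Luc4E2, 4,000 cells/well, phenol red-free medium + 10% charcoal-stripped FBS; 24 hr plating; cpd + 0.1 nM E2 final, 22 hr 37C/5% CO2; CellTiter-Fluor 30 min, fluorescence.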

[7] = qHTS assay to identify small molecule antagonists of the androgen receptor (AR) signaling pathway using the MDA cell line in the presence of 0.5 nM R1881 - cell viability counter screen (AID 1259242); note: nearly all actives have a fitted effect of over 45% in size
Procedure, shortened: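 Cells seeded at 3,000/well and allowed 5 hr at 37C, 0% CO2 before compound transfer and R1881 (0.5 nM final) addition; 16 hr later, live-cell protease fluorescence indicated cytotoxicity.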

[8] = qHTS assay to identify small molecule phospholipidosis (PLD) inducers (AID 1259344; active = well fitted curve in the direction sought with a large enough effect; an effect the other way counts as inactive or inconclusive)
Procedure, shortened: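 Cells (HepG2, 900 per well) attach for 4 h, receive LipidTOX Red and compound together, incubate 24 h at 37 C, are fixed 30 min with paraformaldehyde/Hoechst, then imaged at one site per well.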

[9] = qHTS assay to identify small molecule HDAC inhibitors (AID 1259364);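 note: wild-type HCT-116 cells with endogenous class I/II HDAC activity; top concentration of the series differs between compounds; nearly all actives have a fitted effect of over 45% in size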
Procedure, shortened: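 HCT-116 wt cells, 1,500/well, overnight attach. Compounds (DMSO) 2 h, 37 °C. HDAC-Glo I/II, 30 min RT. Luminescence.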

[10] = qHTS assay to identify small molecule HDAC inhibitors - cell viability counter screen (AID 1259365); note: series mostly up to about 92 µM; nearly all actives have a fitted effect of over 50% in size
Procedure, shortened: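 Luminescence from CellTiter-Glo, developed 30min at room temperature, reports viability of wild-type HCT-116 cells treated 2hr with compounds at 37 C and 5% CO2 after overnight plating.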

[11] = qHTS assay to identify small molecule agonists of the sonic hedgehog signaling (Shh) pathway - cell viability counter screen (AID 1259366); note: nearly all actives have a fitted effect of over 50% in size; note: potency is the fitted concentration of half-maximal effect
Procedure, shortened: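 Cytotoxicity counter screen run in the same wells as the Shh reporter assay. NIH/3T3 cells carrying a Gli1 response element–driven luciferase were treated with DMSO-dissolved compounds for 24hr, and live-cell protease activity was measured with CellTiter-Fluor.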

[12] = qHTS assay to identify small molecule antagonists of the sonic hedgehog signaling (Shh) pathway - cell viability counter screen (AID 1259367); note: nearly all actives have a fitted effect of over 55% in size; note: potency is the fitted concentration of half-maximal effect
Procedure, shortened: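 Cytotoxicity was assessed in parallel with Shh reporter activity by measuring live-cell protease fluorescence (CellTiter-Fluor) in NIH/3T3 cells stably carrying Gli1-Luc, treated with compound under conditioned medium stimulation for 23 hr plus 1 hr reagent incubation.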

[13] = qHTS assay to identify small molecule agonists of the sonic hedgehog signaling (Shh) pathway (AID 1259368; calls by dose curve;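 note: NIH/3T3-derived 3T3Gli1-Luc cells carrying a stable Gli1-driven firefly luciferase reporter; series mostly up to about 92 µM; nearly all actives have a fitted effect of over 15% in size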)
Procedure, shortened: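 Following a 24 hr incubation with DMSO-dissolved compounds at 37 C, 5% CO2, Gli1-Luc NIH/3T3-derived cells received luciferase reagent for 30 min at room temperature prior to luminescence measurement.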

[14] = qHTS assay to identify small molecule antagonists of the sonic hedgehog signaling (Shh) pathway (AID 1259369; calls by dose curve; note: nearly all actives have a fitted effect of over 45% in size)
Procedure, shortened: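 Read-out is luminescence from a firefly luciferase gene controlled by the Gli1 response element, in 3T3Gli1-Luc cells pre-incubated 4hr then exposed to compounds and conditioned medium for 24hr.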

[15] = biological target: Estrogen receptor beta (Homo sapiens) (UniProt Q92731); test: qHTS assay to identify small molecule agonists of the estrogen receptor beta (ER-beta) signaling pathway (AID 1259377; active = well fitted activation curve with a large enough effect in the signal ratio in the repeat runs, not every such curve was filed as active; the % refers to the signal ratio)
Procedure, shortened: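 HEK293T ER-beta-UAS-bla; 2% charcoal-stripped FBS; cells pre-incubated 6 hr, compound 16 hr, 37C/5% CO2; LiveBLAzer B/G FRET substrate 2 h RT; fluorescence intensity read.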

[16] = qHTS assay to identify small molecule agonists of the androgen receptor (AR) signaling pathway in the presence of an antagonist - cell viability counter screen (AID 1259379);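 note: MDA-kb2 human breast cancer cells carrying an MMTV luciferase reporter; series mostly up to about 92 µM; nearly all actives have a fitted effect of over 25% in size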
Procedure, shortened: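 Each compound was tested at 15 concentrations on MDA-kb2 cells in the presence of 3.0uM nilutamide. Viability was measured by CellTiter-Fluor fluorescence after a 16 hr incubation at 37C in a CO2-free atmosphere.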

[17] = qHTS assay to identify small molecule agonists of the estrogen receptor beta (ER-beta) signaling pathway - cell viability counter screen (AID 1259380); note: nearly all actives have a fitted effect of over 30% in size
Procedure, shortened: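 Compounds dissolved in DMSO were pin-transferred onto ER-beta-UAS-bla HEK293T cells that had settled 6 hr, and exposure ran 16 hr at 37C. Following the reporter read, CellTiter-Glo luminescence after 30 min at room temperature indicated cytotoxicity.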

[18] = biological target: Estrogen receptor (Homo sapiens) (UniProt P03372); test: qHTS assay to identify small molecule antagonists of the estrogen receptor alpha (ER-alpha) signaling pathway using the BG1 cell line in the presence of 0.1 nM 17-beta-estradiol (AID 1259244); note: nearly all actives have a fitted effect of over 50% in size
Procedure, shortened: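 Luciferase signal from VM7Luc4E2 ERE-reporter cells, co-dosed with test compound and 0.1 nM final 17beta-estradiol for 22 h, read with ONE-Glo.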

[19] = biological target: Estrogen receptor beta (Homo sapiens) (UniProt Q92731); test: qHTS assay to identify small molecule antagonists of the estrogen receptor beta (ER-beta) signaling pathway (AID 1259378; active = well fitted inhibition curve with a large enough effect in the signal ratio in the repeat runs, not every such curve was filed as active; the % refers to the signal ratio)
Procedure, shortened: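 ER-beta-UAS-bla HEK293T (GripTite) cells in 2% charcoal-stripped FBS medium were preincubated 6 hr at 37C, dosed with compound, then stimulated with 1 nM E2 (final) for 16 hr; beta-lactamase reporter read by B/G FRET fluorescence after 2 hr substrate loading.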
% is set by controls: 0 for no effect and ±100 for the full control effect.

Sequence of Estrogen receptor beta (Homo sapiens) (Q92731 whole entry, looked up): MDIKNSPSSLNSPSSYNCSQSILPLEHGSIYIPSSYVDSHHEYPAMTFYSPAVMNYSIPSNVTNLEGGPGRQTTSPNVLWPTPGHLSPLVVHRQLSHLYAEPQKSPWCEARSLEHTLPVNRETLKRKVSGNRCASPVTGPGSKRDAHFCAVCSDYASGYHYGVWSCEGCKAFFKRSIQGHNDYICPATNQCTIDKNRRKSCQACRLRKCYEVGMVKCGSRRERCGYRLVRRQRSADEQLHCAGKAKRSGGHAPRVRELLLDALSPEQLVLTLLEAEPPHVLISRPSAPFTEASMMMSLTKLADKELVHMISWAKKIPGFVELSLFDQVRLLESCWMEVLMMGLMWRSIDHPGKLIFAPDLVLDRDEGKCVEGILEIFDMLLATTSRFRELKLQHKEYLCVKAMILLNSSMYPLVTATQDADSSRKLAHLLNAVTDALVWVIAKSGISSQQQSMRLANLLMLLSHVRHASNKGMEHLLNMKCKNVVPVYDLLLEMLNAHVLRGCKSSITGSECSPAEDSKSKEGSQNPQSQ
Sequence of Estrogen receptor (Homo sapiens) (P03372 whole entry, looked up): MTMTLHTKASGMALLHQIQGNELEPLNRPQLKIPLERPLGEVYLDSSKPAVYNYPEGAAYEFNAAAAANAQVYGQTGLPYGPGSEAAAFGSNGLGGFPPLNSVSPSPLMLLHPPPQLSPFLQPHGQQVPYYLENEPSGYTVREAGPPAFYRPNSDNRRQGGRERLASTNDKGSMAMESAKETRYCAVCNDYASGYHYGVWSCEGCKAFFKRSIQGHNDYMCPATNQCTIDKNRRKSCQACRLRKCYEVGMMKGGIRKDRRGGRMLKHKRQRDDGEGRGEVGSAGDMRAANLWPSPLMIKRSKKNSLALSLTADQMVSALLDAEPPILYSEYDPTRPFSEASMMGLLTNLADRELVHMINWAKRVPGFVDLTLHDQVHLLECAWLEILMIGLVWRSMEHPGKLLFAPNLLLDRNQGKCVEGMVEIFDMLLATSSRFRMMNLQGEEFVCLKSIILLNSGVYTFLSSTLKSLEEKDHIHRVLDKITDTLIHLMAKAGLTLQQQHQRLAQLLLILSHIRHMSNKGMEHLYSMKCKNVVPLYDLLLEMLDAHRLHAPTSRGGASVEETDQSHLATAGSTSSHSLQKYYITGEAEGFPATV

CN=C(NC#N)NCCSCc1csc(N=C(N)N)n1
inactive: Potency [1] | Potency [2] | Potency [3] | Potency [4] | Potency [5] | Potency [6] | Potency [7] | outcome [8] | Potency [9] | outcome [10] | Potency [11] | Potency [12] | outcome [13] | Potency [14] | Potency [15] | Potency [16] | outcome [17]

CC1=CC[C@H](CC=O)C1(C)C
inactive: Potency [1] | Potency [2] | Potency [3] | Potency [4] | Potency [5] | Potency [6] | Potency [7] | Potency [18] | Potency [9] | outcome [10] | Potency [11] | Potency [12] | outcome [13] | Potency [15] | outcome [19] | Potency [16] | outcome [17]

CCCCC/C=C/CC(=O)OC
inactive: Potency [1] | Potency [2] | Potency [3] | Potency [4] | Potency [5] | Potency [6] | Potency [7] | Potency [9] | outcome [10] | Potency [11] | Potency [12] | outcome [13] | Potency [14] | Potency [15] | outcome [19] | Potency [16] | outcome [17]

CC(C)(c1ccc(Oc2ccc3c(c2)C(=O)OC3=O)cc1)c1ccc(Oc2ccc3c(c2)C(=O)OC3=O)cc1
inactive: Potency [1] | Potency [2] | Potency [3] | Potency [4] | Potency [5] | Potency [6] | Potency [7] | Potency [18] | Potency [9] | outcome [10] | Potency [11] | Potency [12] | outcome [13] | Potency [15] | Potency [16]

CC1CCC(C(C)(C)S)C(=O)C1 (stereo unspecified)
inactive: Potency [3] | Potency [4] | Potency [5] | Potency [6] | Potency [7] | Potency [18] | Potency [9] | outcome [10] | Potency [11] | outcome [13] | Potency [15] | outcome [19] | Potency [16]
active: Potency [1] 3.89 µM | Potency [2] 19.5 µM

CC(=O)Nc1ccc(C)cc1
inactive: Potency [1] | Potency [2] | Potency [3] | Potency [4] | Potency [5] | Potency [6] | Potency [7] | Potency [18] | Potency [9] | outcome [10] | Potency [11] | Potency [12] | Potency [14] | Potency [15] | Potency [16] | outcome [17]

Cc1cc(C)cc([N+](=O)[O-])c1
inactive: Potency [1] | Potency [2] | Potency [3] | Potency [4] | Potency [5] | Potency [6] | Potency [7] | Potency [18] | Potency [9] | outcome [10] | Potency [11] | Potency [12] | Potency [14] | Potency [16] | outcome [17]

CC(C)(CO)[C@@H](O)C(=O)NCCCO
inactive: Potency [1] | Potency [2] | Potency [3] | Potency [4] | Potency [5] | Potency [6] | Potency [7] | outcome [8] | Potency [9] | outcome [10] | Potency [11] | Potency [12] | outcome [13] | Potency [14] | Potency [15] | outcome [19] | Potency [16] | outcome [17]

CCN(CCC#N)c1ccccc1
inactive: Potency [1] | Potency [2] | Potency [3] | Potency [4] | Potency [5] | Potency [6] | Potency [7] | Potency [18] | Potency [9] | outcome [10] | Potency [11] | Potency [12] | Potency [14] | Potency [15] | Potency [16] | outcome [17]

C[C@H]1O[C@H](O[C@H]2[C@H](O)[C@@H](O)[C@@H](O[C@H]3[C@H](O)[C@@H](O)[C@H](O)O[C@@H]3CO)O[C@@H]2CO)[C@H](O)[C@@H](O)[C@@H]1N[C@H]1C=C(CO)[C@@H](O)[C@H](O)[C@H]1O
inactive: Potency [1] | Potency [2] | Potency [3] | Potency [4] | Potency [5] | Potency [6] | Potency [7] | outcome [8] | Potency [9] | outcome [10] | Potency [11] | Potency [12] | outcome [13] | Potency [14] | outcome [19] | Potency [16] | outcome [17]

O=S(=O)(O)CCO
inactive: Potency [1] | Potency [2] | Potency [3] | Potency [4] | Potency [5] | Potency [6] | Potency [7] | Potency [18] | Potency [9] | outcome [10] | Potency [11] | outcome [13] | Potency [14] | outcome [19] | Potency [16] | outcome [17]

Nc1c(NC/C=C\COc2cc(CN3CCCCC3)ccn2)c(=O)c1=O
inactive: activity change, negative = cytotoxicity [1] 3.04% [at 15.8 µM] | activity change, negative = cytotoxicity [2] 1.9% [at 15.8 µM] | activity change [3] 3.09% [at 15.8 µM, active compounds read high] | activity change, negative = cytotoxicity [4] 8.54% [at 15.8 µM] | cytotoxicity increase [5] -13.1% [at 15.8 µM] | activity change, negative = cytotoxicity [6] -19.8% [at 19 µM] | viability change, negative = cytotoxic [7] -4.94% [at 19 µM] | outcome [8] | activity change, negative = inhibition [9] -4.93% [at 19 µM] | activity change, negative = cytotoxicity [10] 4.37% [at 19 µM] | activity change, negative = inhibition [14] 0.103% [at 19 µM] | activity change, negative = cytotoxicity [16] -0.565% [at 19 µM] | activity change, negative = cytotoxicity [17] 1.31% [at 19 µM]
active: Potency [11] 5.17 µM | Potency [12] 5.17 µM

C=CCOCC(CO)(COCC=C)COCC=C
inactive: Potency [1] | Potency [2] | Potency [3] | Potency [4] | Potency [5] | Potency [6] | Potency [7] | Potency [9] | outcome [10] | Potency [11] | Potency [12] | outcome [13] | Potency [14] | Potency [15] | Potency [16] | outcome [17]

CCC(=O)c1ccc(O)cc1
inactive: Potency [1] | Potency [2] | Potency [3] | Potency [4] | Potency [5] | Potency [6] | Potency [7] | outcome [8] | Potency [9] | outcome [10] | Potency [11] | Potency [12] | outcome [13] | Potency [14] | Potency [16] | outcome [17]
